# Test results reported in PubChem BioAssay AID1159580 (chemical genetic matrix, 2015).
# Screen size: about 5,500 compounds; about 2,000 (36%) were called active. Inconclusive results (about 18%) are left out. The list shows a part of the results. A number with no mark means an inactive call. No stated cut-off is given here; in the data, active means normalized growth mostly below about 0.91 (no sharp cut-off); inconclusive means no clear call, values can overlap the other calls; inactive means mostly above about 0.92.
# Test: chemical genetic growth profiling, strain panel (AID 1159580);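 further: tested at 20 µM; growth read once vehicle control cultures reached saturation at 30 °C; 1 = growth at the plate median or of vehicle wells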
# Conditions: growth OD
structure (smiles),measurement,setting,value
COc1ccc2c(c1)OCC(Cc1ccc(OC)c(O)c1)C2=O (stereo not drawn),normalized growth,"S. cerevisiae deletion strains, locus YJR043C, strain POL32, stronger effect = lower value",0.998
same,normalized growth,"S. cerevisiae deletion strains, locus YJR066W, strain TOR1, stronger effect = lower value",0.904
same,normalized growth,"S. cerevisiae deletion strains, locus YKL009W, strain mrt4, stronger effect = lower value",0.94
same,normalized growth,"S. cerevisiae deletion strains, locus YKL068W, stronger effect = lower value",0.97
same,normalized growth,"S. cerevisiae deletion strains, locus YKL085W, strain MDH1 (second series), stronger effect = lower value",0.969
same,normalized growth,"S. cerevisiae deletion strains, locus YKL085W, strain MDH1, stronger effect = lower value",0.969
same,normalized growth,"S. cerevisiae deletion strains, locus YKL160W, strain elf1, stronger effect = lower value",0.925
same,normalized growth,"S. cerevisiae deletion strains, locus YKL190W, strain CNB1, stronger effect = lower value",0.984
same,normalized growth,"S. cerevisiae deletion strains, locus YKR001C, strain vps1, stronger effect = lower value",0.964
same,normalized growth,"S. cerevisiae deletion strains, locus YKR026C, strain gcn3, stronger effect = lower value",0.966
same,normalized growth,"S. cerevisiae deletion strains, locus YKR091W, strain srl3, stronger effect = lower value",0.962
same,normalized growth,"S. cerevisiae deletion strains, locus YLL001W, strain dnm1, stronger effect = lower value",0.931
same,normalized growth,"S. cerevisiae deletion strains, locus YLL026W, stronger effect = lower value",0.957
same,normalized growth,"S. cerevisiae deletion strains, locus YLL041C, strain sdh2, stronger effect = lower value",0.955
same,normalized growth,"S. cerevisiae deletion strains, locus YLR027C, strain aat2, stronger effect = lower value",0.933
same,normalized growth,"S. cerevisiae deletion strains, locus YLR039C, strain RIC1, stronger effect = lower value",1.02
same,normalized growth,"S. cerevisiae deletion strains, locus YLR058C, strain SHM2, stronger effect = lower value",0.958
same,normalized growth,"S. cerevisiae deletion strains, locus YLR102C, strain apc9, stronger effect = lower value",0.955
same,normalized growth,"S. cerevisiae deletion strains, locus YLR113W, strain HOG1, stronger effect = lower value",0.917
same,normalized growth,"S. cerevisiae deletion strains, locus YLR221C, strain rsa3, stronger effect = lower value",0.923
same,normalized growth,"S. cerevisiae deletion strains, locus YLR258W, strain gsy2, stronger effect = lower value",0.91 (active)
same,normalized growth,"S. cerevisiae deletion strains, locus YLR262C, strain YPT6 (second series), stronger effect = lower value",0.985
same,normalized growth,"S. cerevisiae deletion strains, locus YLR262C, strain YPT6, stronger effect = lower value",0.986
same,normalized growth,"S. cerevisiae deletion strains, locus YLR268W, strain sec22, stronger effect = lower value",0.976
same,normalized growth,"S. cerevisiae deletion strains, locus YLR320W, strain mms22, stronger effect = lower value",0.835 (active)
same,normalized growth,"S. cerevisiae deletion strains, locus YLR330W, strain CHS5, stronger effect = lower value",0.952
same,normalized growth,"S. cerevisiae deletion strains, locus YLR342W, strain FKS1 (second series), stronger effect = lower value",0.955
same,normalized growth,"S. cerevisiae deletion strains, locus YLR342W, strain FKS1, stronger effect = lower value",0.922
same,normalized growth,"S. cerevisiae deletion strains, locus YLR357W, strain rsc2, stronger effect = lower value",0.998
same,normalized growth,"S. cerevisiae deletion strains, locus YLR370C, strain arc18, stronger effect = lower value",0.97
same,normalized growth,"S. cerevisiae deletion strains, locus YLR371W, strain rom2, stronger effect = lower value",0.975
same,normalized growth,"S. cerevisiae deletion strains, locus YLR384C, strain iki3, stronger effect = lower value",0.948
same,normalized growth,"S. cerevisiae deletion strains, locus YLR418C, strain cdc73, stronger effect = lower value",0.81 (active)
same,normalized growth,"S. cerevisiae deletion strains, locus YML016C, strain PPZ1, stronger effect = lower value",0.967
same,normalized growth,"S. cerevisiae deletion strains, locus YML032C, strain rad52, stronger effect = lower value",0.949
same,normalized growth,"S. cerevisiae deletion strains, locus YML120C, strain ndi1, stronger effect = lower value",0.938
same,normalized growth,"S. cerevisiae deletion strains, locus YML124C, strain tub3, stronger effect = lower value",0.954
same,normalized growth,"S. cerevisiae deletion strains, locus YMR058W, strain fet3, stronger effect = lower value",0.948
same,normalized growth,"S. cerevisiae deletion strains, locus YMR078C, strain ctf18, stronger effect = lower value",0.95
same,normalized growth,"S. cerevisiae deletion strains, locus YMR125W, strain sto1, stronger effect = lower value",1.01
same,normalized growth,"S. cerevisiae deletion strains, locus YMR129W, stronger effect = lower value",0.948
same,normalized growth,"S. cerevisiae deletion strains, locus YMR205C, strain PFK2, stronger effect = lower value",0.833 (active)
same,normalized growth,"S. cerevisiae deletion strains, locus YMR223W, strain ubp8, stronger effect = lower value",0.933
same,normalized growth,"S. cerevisiae deletion strains, locus YMR231W, strain pep5, stronger effect = lower value",0.967
same,normalized growth,"S. cerevisiae deletion strains, locus YMR307W, strain GAS1, stronger effect = lower value",0.97
same,normalized growth,"S. cerevisiae deletion strains, locus YNL067W, strain RPL9B, stronger effect = lower value",0.944
same,normalized growth,"S. cerevisiae deletion strains, locus YNL071W, strain lat1, stronger effect = lower value",0.681 (active)
same,normalized growth,"S. cerevisiae deletion strains, locus YNL183C, strain NPR1, stronger effect = lower value",0.933
same,normalized growth,"S. cerevisiae deletion strains, locus YNL209W, strain ssb2, stronger effect = lower value",0.978
same,normalized growth,"S. cerevisiae deletion strains, locus YNL233W, strain BNI4, stronger effect = lower value",0.905
same,normalized growth,"S. cerevisiae deletion strains, locus YNL248C, strain rpa49, stronger effect = lower value",0.919
same,normalized growth,"S. cerevisiae deletion strains, locus YNL250W, strain rad50, stronger effect = lower value",0.94
same,normalized growth,"S. cerevisiae deletion strains, locus YNL271C, strain bni1, stronger effect = lower value",0.952
same,normalized growth,"S. cerevisiae deletion strains, locus YNL298W, strain CLA4, stronger effect = lower value",0.959
same,normalized growth,"S. cerevisiae deletion strains, locus YNL307C, strain MCK1, stronger effect = lower value",0.824 (active)
same,normalized growth,"S. cerevisiae deletion strains, locus YNL322C, strain KRE1 (second series), stronger effect = lower value",0.949
same,normalized growth,"S. cerevisiae deletion strains, locus YNR049C, strain mso1, stronger effect = lower value",0.967
same,normalized growth,"S. cerevisiae deletion strains, locus YNR052C, strain pop2, stronger effect = lower value",0.937
same,normalized growth,"S. cerevisiae deletion strains, locus YOL012C, strain htz1",1.16
same,normalized growth,"S. cerevisiae deletion strains, locus YOL147C, strain pex11, stronger effect = lower value",0.964
same,normalized growth,"S. cerevisiae deletion strains, locus YOR001W, strain rrp6, stronger effect = lower value",0.898
same,normalized growth,"S. cerevisiae deletion strains, locus YOR061W, strain CKA2, stronger effect = lower value",0.963
same,normalized growth,"S. cerevisiae deletion strains, locus YOR069W, strain VPS5, stronger effect = lower value",0.96
same,normalized growth,"S. cerevisiae deletion strains, locus YOR070C, strain gyp1, stronger effect = lower value",0.968
same,normalized growth,"S. cerevisiae deletion strains, locus YOR080W, strain dia2, stronger effect = lower value",0.979
same,normalized growth,"S. cerevisiae deletion strains, locus YOR083W, strain WHI5, stronger effect = lower value",0.911
same,normalized growth,"S. cerevisiae deletion strains, locus YOR106W, strain vam3, stronger effect = lower value",0.886
same,normalized growth,"S. cerevisiae deletion strains, locus YOR136W, strain idh2, stronger effect = lower value",0.962
same,normalized growth,"S. cerevisiae deletion strains, locus YOR144C, strain elg1, stronger effect = lower value",0.95
same,normalized growth,"S. cerevisiae deletion strains, locus YOR184W, strain ser1, stronger effect = lower value",0.906
same,normalized growth,"S. cerevisiae deletion strains, locus YOR231W, strain MKK1, stronger effect = lower value",0.998
same,normalized growth,"S. cerevisiae deletion strains, locus YOR265W, strain rbl2, stronger effect = lower value",0.962
same,normalized growth,"S. cerevisiae deletion strains, locus YOR270C, strain vph1, stronger effect = lower value",0.823
same,normalized growth,"S. cerevisiae deletion strains, locus YOR290C, strain snf2, stronger effect = lower value",0.897
same,normalized growth,"S. cerevisiae deletion strains, locus YOR316C, strain cot1, stronger effect = lower value",0.959
same,normalized growth,"S. cerevisiae deletion strains, locus YPL051W, strain arl3, stronger effect = lower value",0.939
same,normalized growth,"S. cerevisiae deletion strains, locus YPL055C, strain LGE1, stronger effect = lower value",0.96
same,normalized growth,"S. cerevisiae deletion strains, locus YPL078C, strain atp4, stronger effect = lower value",0.914
same,normalized growth,"S. cerevisiae deletion strains, locus YPL106C, strain sse1, stronger effect = lower value",0.972
same,normalized growth,"S. cerevisiae deletion strains, locus YPL240C, strain hsp82, stronger effect = lower value",0.946
same,normalized growth,"S. cerevisiae deletion strains, locus YPL241C, strain CIN2, stronger effect = lower value",0.973
same,normalized growth,"S. cerevisiae deletion strains, locus YPL256C, strain CLN2, stronger effect = lower value",1.01
same,normalized growth,"S. cerevisiae deletion strains, locus YPR119W, strain clb2, stronger effect = lower value",0.95
same,normalized growth,"S. cerevisiae deletion strains, locus YPR141C, strain kar3, stronger effect = lower value",0.971
same,normalized growth,"S. cerevisiae deletion strains, locus YPR163C, strain tif3, stronger effect = lower value",0.842 (active)
same,normalized growth,"S. cerevisiae deletion strains, locus YPR167C, strain met16, stronger effect = lower value",0.89 (active)
same,normalized growth,"S. cerevisiae deletion strains, strain wtn01, stronger effect = lower value",0.95
same,normalized growth,"S. cerevisiae strains, strain wild type, stronger effect = lower value",0.973
